Potency, outcome and PLD induction data for 21 molecules are collected here from PubChem BioAssay (Tox21).

The nature of assay [1]: qHTS assay to identify small molecule antagonists of the androgen receptor (AR) signaling pathway using the MDA cell line in the presence of 0.5 nM R1881 - cell viability counter screen (AID 1259242). Also: nearly all actives have a fitted effect of over 45% in size. An outline of the steps:
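Live-cell protease activity was measured by CellTiter-Fluor fluorescence after 30 min. Before that, MDA-kb2 MMTV-luciferase cells had 16 hr at 37C without CO2, exposed to test compounds and 0.5 nM R1881 final.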
In general terms: qHTS replaces the single test concentration by a dilution series.

A short description of assay [2]: qHTS assay to identify small molecule HDAC inhibitors (AID 1259364). Also: nearly all actives have a fitted effect of over 45% in size. Also: potency is read from the fitted curve at half-maximal effect. An outline of the steps:
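Luminescence read after 30 min room-temperature HDAC-Glo incubation measures cellular class I/II HDAC activity. Compounds were applied for 2 hr at 37 C to HCT-116 wild-type cells seeded the day before.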

Assay [3] is described as follows: qHTS assay to identify small molecule HDAC inhibitors - cell viability counter screen (AID 1259365). Also: series mostly up to about 92 µM; nearly all actives have a fitted effect of over 50% in size. An outline of the steps:
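Luminescence from CellTiter-Glo, developed 30min at room temperature, reports viability of wild-type HCT-116 cells treated 2hr with compounds at 37 C and 5% CO2 after overnight plating.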

Assay [4] is described as follows: qHTS assay to identify small molecule agonists of the sonic hedgehog signaling (Shh) pathway - cell viability counter screen (AID 1259366). Also: nearly all actives have a fitted effect of over 50% in size. An outline of the steps:
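Cytotoxicity counter screen run in the same wells as the Shh reporter assay. NIH/3T3 cells carrying a Gli1 response element–driven luciferase were treated with DMSO-dissolved compounds for 24hr, and live-cell protease activity was measured with CellTiter-Fluor.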

The nature of assay [5]: qHTS assay to identify small molecule antagonists of the sonic hedgehog signaling (Shh) pathway - cell viability counter screen (AID 1259367). Also: nearly all actives have a fitted effect of over 55% in size. Also: potency is read from the fitted curve at half-maximal effect. In outline:
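CellTiter-Fluor signal in conditioned medium-stimulated 3T3 Gli1-Luc cells, 23 hr compound exposure, 37C.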

Assay [6] in a line: qHTS assay to identify small molecule agonists of the sonic hedgehog signaling (Shh) pathway (AID 1259368; calls by dose curve; also: nearly all actives have a fitted effect of over 15% in size; also: potency is read from the fitted curve at half-maximal effect). An outline of the steps: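 Luminescence was read after 30 min at room temperature with luciferase reagent. Before that, 3T3Gli1-Luc cells (NIH/3T3 clone, stable Gli1-Luc reporter; 2,000/well) were exposed to compounds for 24 hr at 37C, 5% CO2, compounds being added 4 hr post-plating.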

A short description of assay [7]: qHTS assay to identify small molecule antagonists of the sonic hedgehog signaling (Shh) pathway (AID 1259369; calls by dose curve; also: nearly all actives have a fitted effect of over 45% in size; also: potency is read from the fitted curve at half-maximal effect). In outline: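 Antagonist mode: compound added to 3T3 Gli1-Luc cells followed by conditioned-medium stimulation, 24 h at 37 C, 5% CO2. Inhibition taken as loss of Gli1-driven luciferase luminescence.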
A short description of assay [8]: qHTS assay to identify small molecule phospholipidosis (PLD) inducers (AID 1259344; active = well fitted curve in the direction sought with a large enough effect; an effect the other way counts as inactive or inconclusive). An outline of the steps:
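Accumulated phospholipid, stained red by LipidTOX during 24 h compound treatment of HepG2 cells at 37 C, is quantified from images as pit number and intensity, normalised per cell using Hoechst-stained nuclei.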

Values joined by “and” are separate entries in the source; they are usually repeats but may differ in a detail not shown here. Equal values may be shown once. Inconclusive results are not listed. Where a structure was tested more than once in an assay, its records may differ in their call. Active and inactive are the calls of the source. Unless noted, calls follow the shape of the dose curve; as a rule, active = well fitted curve in the direction sought with a large enough effect in the repeat runs; inconclusive = weak or mixed curves; inactive = no such curve, though single readings can be large; an effect the other way counts as inactive or inconclusive.
% is scaled to controls: 0 for no effect and ±100 for the full control effect.

`CCCCOC(=O)c1ccccc1C(=O)OCc1ccccc1`: the Potency entry in assay [1], in assay [3], in assay [4] and in assay [6] was “inactive” throughout. The Potency result was “inactive and 17.2 µM (active)” in assay [2]; “inactive and 48.6 µM (active)” in assay [5]; “inactive and 19.3 µM (active)” in assay [7].
As for `CCOS(C)(=O)=O`, the Potency entry in assay [1], in assay [2], in assay [3], in assay [4], in assay [5] and in assay [6] was “inactive” throughout. In assay [7], the Potency result is “inactive”.
For the molecule `O=C(O)c1ccccc1C(=O)Nc1cccc2ccccc12`, the Potency result in assay [1], in assay [2], in assay [3], in assay [4], in assay [5] and in assay [6] was “inactive” in each case. In addition, in assay [7], the Potency result was “inactive”.
For the molecule `CN1C(=O)NC(=O)C(C)(C2=CCCCC2)C1=O` (stereo not drawn), the Potency result in assay [1], in assay [2], in assay [4], in assay [5] and in assay [7] was “inactive” throughout. Also, the molecule was called inactive in assay [8].
With `Nc1nc(N)nc(N)n1`, the Potency entry in assay [1], in assay [2], in assay [3], in assay [4], in assay [5] and in assay [6] was “inactive” throughout. The Potency result in assay [7] is “inactive”.
In the case of `[CH3][Sn]([CH3])([Cl])[Cl]`, the Potency result in assay [1], in assay [2], in assay [3], in assay [4] and in assay [5] was “inactive” each time. Moreover, the Potency in assay [6] was 7.82 µM (active) and 24.3 µM (active); in assay [7], 2.43 µM (active).
For the molecule `CC(C)(C)C(O)C(Oc1ccc(Cl)cc1)n1cncn1` (stereo not drawn), the Potency entry in assay [1], in assay [2], in assay [3], in assay [4] and in assay [6] was “inactive” in each case. In addition, the PLD induction in assay [8] was -1.67% [at 3.15 µM] (inactive).
Take `O=Cc1ccc(Cl)cc1Cl`: the Potency entry in assay [1], in assay [2], in assay [3], in assay [4], in assay [5] and in assay [6] was “inactive” each time. Also, the Potency result in assay [7] was “inactive”.
For `CCOC(=O)[C@]1(c2ccccc2)Oc2ccccc2[C@@H]1N`, the Potency result in assay [1], in assay [2], in assay [3], in assay [4], in assay [5] and in assay [6] was “inactive” throughout.
With `CCCCN(N=O)C(=N)N[N+](=O)[O-]`, the Potency entry in assay [1], in assay [2], in assay [3], in assay [4], in assay [5] and in assay [6] was “inactive” throughout. Further, the Potency in assay [7] was 27.9 µM (active).
In the case of `NCCCNCCCN`, the Potency entry in assay [1], in assay [2], in assay [3], in assay [4], in assay [5] and in assay [6] was “inactive” in each case.
Regarding `C=CC(=O)OC(C)(C)C`, the Potency entry in assay [1], in assay [2], in assay [3], in assay [4], in assay [5] and in assay [6] was “inactive” throughout. Also, the Potency result in assay [7] was “inactive”.
Regarding `CC1C(=O)C[C@]2(C(C)C)C[C@H]12` (stereo partly drawn), the Potency result in assay [1], in assay [2], in assay [3], in assay [4], in assay [5] and in assay [6] was “inactive” throughout. Moreover, the Potency entry in assay [7] was “inactive”.
With `CC(C)N(CCC(C(N)=O)(c1ccccc1)c1ccccn1)C(C)C` (stereo not drawn), the Potency result in assay [1], in assay [2], in assay [3], in assay [4], in assay [5] and in assay [6] was “inactive” each time. The Potency result in assay [7] is “inactive”. The molecule was classed as inactive in assay [8].
For the molecule `CCOP(O)OCC`, the Potency entry in assay [1], in assay [2], in assay [3], in assay [4], in assay [5] and in assay [6] was “inactive” each time. Further, the Potency entry in assay [7] is “inactive”.
On to `S=C=NCc1ccccc1`, for which the Potency entry in assay [1], in assay [2], in assay [3], in assay [4], in assay [5] and in assay [6] was “inactive” each time. Further, the Potency result in assay [7] is “inactive”.
Take `[O-][Cl+]O`: the Potency result in assay [1], in assay [2], in assay [3], in assay [4], in assay [5] and in assay [6] was “inactive” throughout. The Potency entry in assay [7] was “inactive”.
Consider `CCOC(=O)CBr`, for which the Potency entry in assay [1], in assay [2], in assay [3], in assay [4], in assay [5] and in assay [6] was “inactive” in each case. For the same molecule, the Potency entry in assay [7] was “inactive”.
As to `O=S(=O)(Cl)c1ccccc1`, the Potency result in assay [1], in assay [2], in assay [3], in assay [4], in assay [5] and in assay [6] was “inactive” each time.
Turning to `CC(C)O.CC(C)O.OCCN(CCO)CCO.OCCN(CCO)CCO.[Ti]`, the Potency result in assay [1], in assay [2], in assay [3], in assay [4], in assay [5] and in assay [6] was “inactive” throughout. For the same molecule, in assay [7], the Potency entry is “inactive”.
On to `CCCCCCCCOC(=O)c1ccc(C(=O)OCCCCCCCC)c(C(=O)OCCCCCCCC)c1`, for which the Potency entry in assay [1], in assay [2], in assay [3], in assay [4], in assay [5] and in assay [6] was “inactive” each time. Besides, the Potency result in assay [7] is “inactive”.
